Each structure is given as a SMILES string. Values joined by “and” are separate entries in the source; they are usually repeats but may differ in a detail not shown here. Identical values can stand only once. Out of some 360,000 compounds screened, about 830 (0.23%) were called active. The sample holds actives, similar compounds and a random draw of the others, so the mix is not that of the screen. A number with no mark means an inactive call.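 The calls were made as follows: active = mean luciferase reporter signal, scaled so untreated is 0 and the glycosylation-blocking control 100, at or above a set limit in every replicate; inconclusive = mean reaches the limit but not every replicate does; inactive = mean below the limit.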

This assay is described as follows: increase of ERlucT glycosylation luciferase signal, primary screen, N-linked glycosylation inhibitor project, D54 ERlucT cells, luminescence, set 2 (AID 588692).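 Also: luciferase carries N-glycosylation sites so blocking glycosylation raises the light; 0% = median of neutral control wells and 100% = median of 100 nM tunicamycin wells.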 As to conditions: 24 h, at 12.5 µM, stronger effect = higher value, percent of 100 nM tunicamycin response.
Regarding `Cc1[nH]nc(-c2ccc(OCc3cnn(-c4ccccc4)c3)cc2O)c1Oc1ccc(Cl)cc1`, the reporter increase is -4.08%. With `COCOc1cccc(CN2CCC(C)(Oc3ccc(SC)cc3)C2)c1` (stereo not given), the reporter increase was -0.871%. With `CN(C)S(=O)(=O)c1ccc(N2CCCC2)c(C(=O)Nc2cccc(F)c2)c1` the figure was 48.8% (active); with `COCCNC(=O)CN1C(=O)CSc2ncccc21`, 3.24%. With `O=C(O)CSCC(=O)Nc1ccc(C(F)(F)F)cc1` the figure was 1.33%. With `N#Cc1ccc(C2=CC(=O)C[C@H](c3ccc(Cl)cc3)C2)cc1` the figure was 1.89%; with `Cc1ccc(Nc2nc(CSc3nnc(-c4ccncc4)n3-c3ccccc3C)cs2)cc1`, -2.15%; with `O=C(Nc1ccc(S(=O)(=O)N2CCc3ccccc3C2)cc1)c1ccccc1`, -1.85%. As to `CC1CCCCN1CCCNc1ccc(C(CC(N)=O)NC(=O)c2ccccc2)cc1[N+](=O)[O-]` (stereo not given), the reporter increase was 2.79%. `COc1ccc(-c2coc3c(C(=O)NC(C)C)cccc23)c(C)c1`: the reporter increase was -2.53%. With `O=C1c2cccc3c([N+](=O)[O-])ccc(c23)C(=O)N1CC1CCCO1` (stereo not given) the figure was 29.4% (active).

For `CN(C)C(=O)N=NC(=O)N(C)C`, the reporter increase was 0.968%. With `CC1CCN(c2ccc(-c3ccc(NC(=O)c4ccco4)cc3)nn2)CC1`, the reporter increase is -3.17%. With `COc1ccc([C@@H]2[C@@H]3C(=O)N(C(C)(C)C)C(=O)[C@@H]3[C@]3(Cc4ccccc4)C(=O)N(c4cccc(Br)c4)C(=O)N23)cc1` the figure was 36.7% (active); with `COc1ccc(-c2c(C#N)cnc(C)c2C)c(O)c1OC`, 1.16%.

As for `CC[C@@]12C(=O)N(c3ccccc3)C(=O)N1[C@H](c1ccc(Br)cc1)[C@@H]1C(=O)N(C(C)(C)C)C(=O)[C@@H]12`, the reporter increase is -1.3%. With `O=C(Nc1ccccc1F)c1ccc(S(=O)(=O)N2CCCCCC2)cc1` the figure was -0.684%; with `CC1(C)CC(=O)C=C(NCc2ccncc2)C1`, 1.27%. With `Cc1sc2c(c1C)c(=O)n(-c1ccccc1)c1nncn21` the figure was 3.73%.

Take `COCCNc1ncnc2c1ncn2[C@H]1CN(Cc2ccc(OC)cc2)C[C@@H](CO)O1`: the reporter increase is 0.218%. Then `CN(CCOc1ccc(CC2SC(=O)NC2=O)cc1)c1ccccn1` (stereo not given), with 4.03% and 1.28%; and `Cc1ccc(C(=O)Nc2ccc3c(c2)OCCO3)cc1S(=O)(=O)N1CCOCC1`, with -2.07%; and `O=C(COC(=O)Cn1cnc2ccccc21)Nc1cccc2c1C(=O)c1ccccc1C2=O`, with 103% (active). Turning to `CN(CC1CCCO1)S(=O)(=O)c1ccc(C(=O)Nc2ccc([N+](=O)[O-])cc2)cc1` (stereo not given), the reporter increase is -5.35%. On to `COc1cccc(C(NC(C)=O)c2nc(-c3cnc4ccccc4c3)cs2)c1` (stereo not given), for which the reporter increase is 1.72%. With `N#Cc1cc([N+](=O)[O-])ccc1NCC1CCCO1` (stereo not given) the figure was -0.076%; with `COc1ccc2[nH]c3c(c2c1)CCN1C(=O)C(CC(=O)NCCc2ccccn2)C[C@H](C(=O)N2CCOCC2)[C@@]31C` (stereo not given in full), 2.29%; with `CC(C)C[C@H](NC(=O)NCCc1ccc(Cl)cc1)C(=O)O`, 0.0345%. Then `CCOCCCNC(=S)N1CCC(NC(=O)C2CCCCC2)CC1`, with -1.17%; and `C=CCN(CC=C)S(=O)(=O)c1ccc(C(=O)Nc2nc3c(s2)CCc2ccccc2-3)cc1`, with 55.6% (active). Then `O=C1C(C=NCC2CCCO2)=C(O)c2ccccc21` (stereo not given), with -4.51%; and `CSCCC(C(=O)NC1=NCCS1)N1C(=O)c2ccccc2C1=O` (stereo not given), with -0.003%; and `O=C(NCCN1CCOCC1)c1cc(Sc2cccc(Cl)c2)nc2ccccc12`, with -2.52%.

Consider `O=C(NCCCn1ccnc1)c1cc(Br)c(Br)s1`, for which the reporter increase is -1.37%. With `CN(C)c1ccc(S(=O)(=O)NCC(=O)NCC2CCCCC2)cc1[N+](=O)[O-]` the figure was -0.935%; with `CC(C)CC1C(=O)N(Cc2cn(CC3CCCCC3)nn2)CCS(=O)(=O)N1Cc1ccc(-c2ccc(Cl)cc2)cc1` (stereo not given), -5.63%; with `CCCn1nc(C(=O)Nc2ccc3nc(C)sc3c2)c2ccccc2c1=O`, -5.69%.

`CC(=O)NC(Cc1ccc(F)c(F)c1)C(=O)NC1CCN(c2nnnn2-c2ccccc2)CC1` (stereo not given): the reporter increase is 0.485%. With `OCc1ccc(-c2ccccc2)c(-c2ccccc2)c1` the figure was 2.12%; with `COC(=O)c1ccc(C(=O)NC2CC(C)(C)Cc3c2cnn3-c2ccc(F)cc2)nc1` (stereo not given), 26.7% (active).

`O=C1[C@H]2[C@@H](c3ccc(F)cc3)N3C(=O)N(c4ccc(C(F)(F)F)cc4)C(=O)[C@@]3(Cc3ccccc3)[C@H]2C(=O)N1C1CCCCC1`: the reporter increase was -7.93%.

Regarding `Cc1cccc(NC(=O)C(C)N2C(=O)C3C4CC(C(Br)C4Br)C3C2=O)c1` (stereo not given), the reporter increase is 2.15%. With `CCCCN(C)C(=O)c1ccc2c(c1)N(CC)C(=O)c1ccccc1S2(=O)=O`, the reporter increase is 2.3%. With `O=C(Cc1ccc([N+](=O)[O-])cc1)NCCc1ccc2c(c1)OCO2` the figure was -0.789%; with `CCCC(=O)Nc1nc2ccc(NC(=O)c3c(F)c(F)c(OC)c(F)c3F)cc2s1`, 45.8% (active).

As to `O=C(N/N=C/C=C/c1ccccc1)C1CC1(c1ccccc1)c1ccccc1` (stereo not given), the reporter increase was -0.496%. With `C=CCC[C@@H](Cc1ccc(F)cc1)C(=O)OC[C@H](Cc1c[nH]c2ccccc12)NC(=O)[C@@H](CC=C)CC(=O)N(CCO)Cc1ccccc1` the figure was -0.357%.

For the compound `O=C(COC(=O)Cn1cnc2ccccc2c1=O)NCc1ccccc1Cl`, the reporter increase is 0.775%. With `OC[C@@H]1CN(Cc2ccc3c(c2)OCO3)C[C@H](n2cnc3c(NCc4ccco4)ncnc32)O1` the figure was -0.219%; with `NNC(=O)CNC(c1ccccc1)c1cc(Cl)ccc1NC(=O)c1ccccc1` (stereo not given), -3.39%.

Consider `COc1ccccc1C(=O)COC(=O)CSCC(=O)Nc1cc(C)on1`, for which the reporter increase was 1.73%. With `Cc1cc(C(=O)NC2CC(C)(C)Cc3c2cnn3-c2ccccc2)n[nH]1` (stereo not given) the figure was -9.34%. Then `Cn1c(=O)n(C)c2cc(NS(=O)(=O)c3ccc(F)cc3)ccc21`, with 27.7% (active); and `COc1ccccc1CNC(=O)CNC(=O)c1cn(-c2ccccc2OC)c(=O)c2ccccc12`, with 1.89%. `COc1cc(CCN=Cc2ccccc2O)c([N+](=O)[O-])cc1OC`: the reporter increase is 2.9%. With `O=C(Nc1ccc(N2CCCC2=O)cc1)c1cncc(Br)c1` the figure was -9.16%. With `O=C(CCN1C(=O)C2CCCCC2C1=O)Nc1ccc(OC(F)F)cc1` (stereo not given) the figure was 0.177%. With `O=[N+]([O-])c1ccc(C=Nc2ccc(Cl)cc2Cl)s1` the figure was 36.7% (active); with `COC(=O)c1cccc(N(C(=O)c2ccco2)C(C(=O)NC2CCCC2)c2ccco2)c1` (stereo not given), 1.26%.

In the case of `COCCCNC(=O)c1ccc(-c2c(C)noc2C)c2ccoc12`, the reporter increase is 19.8%.

Take `COc1ccc(OC)c2[nH]c(=O)c(CCNC(=O)C(=O)c3c[nH]c4ccccc34)cc12`: the reporter increase was -0.931%. With `Cn1cnnc1SCc1nnc(-c2ccccc2Br)o1` the figure was 2.03%; with `CC/C(=N/Nc1ccccc1)c1cnnc(SC)n1`, 0.994%; with `NC(=O)CC(NC(=O)Cc1ccc(Br)cc1)c1ccc(NC2CC3CCC2C3)c([N+](=O)[O-])c1` (stereo not given), 43% (active).

As for `Cc1ccc(C)c(NC(=O)CCC(=O)N/N=C2/CC(=O)CC(C)(C)C2)c1`, the reporter increase is 0.203%. With `C=CCN1C(=O)c2ccc(C(=O)N3CCC(C(=O)OCC)CC3)cc2C1=O` the figure was 0.619%; with `COc1cccc(C(=O)N2CCC(n3nccc3NC(=O)C3CCOC3)CC2)c1` (stereo not given), 0.842%; with `CCN(CC)C(=O)CSc1nnc(-c2cnccn2)n1-c1ccc(C)cc1`, 1.32%.

`O=C(NCC1CCCO1)C(C(=O)c1ccccc1)n1cc(Cl)ccc1=O` (stereo not given): the reporter increase was 1.12%. As to `CCOc1ccc2c(=O)c(-c3ccc4c(c3)OCCCO4)c(C)oc2c1`, the reporter increase is -1.81%.
